To fix the notation:
T1: RBFOX1 RRM (Homo sapiens, UniProt Q9NWB1 109-208)
T1 sequence: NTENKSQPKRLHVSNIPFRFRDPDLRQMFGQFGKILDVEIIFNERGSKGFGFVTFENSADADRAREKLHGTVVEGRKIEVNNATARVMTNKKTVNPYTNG

B1: GUGUAAG (DNA:RNA)
RNA: GGGAGACCGGAAUUCAGAUUGUCCGUGUAAGUUAAAUCCCGUCGUAGCCACCA
DNA 1: CAATCTGAATTCCGGTCTCCC
DNA 2: TGGTGGCTACGACGGGATT
B2: UAGUACG (DNA:RNA)
RNA: B1 RNA with G25U, U26A, A30C
DNA 1: CAATCTGAATTCCGGTCTCCC
DNA 2: TGGTGGCTACGACGGGATT
B3: CAGUGCA (DNA:RNA)
RNA: B1 RNA with G25C, U26A, A29G, A30C, G31A
DNA 1: CAATCTGAATTCCGGTCTCCC
DNA 2: TGGTGGCTACGACGGGATT
B4: GCCCCCA (DNA:RNA)
RNA: B1 RNA with U26C, G27C, U28C, A29C, A30C, G31A
DNA 1: CAATCTGAATTCCGGTCTCCC
DNA 2: TGGTGGCTACGACGGGATT
B5: UAGUAAA (DNA:RNA)
RNA: B1 RNA with G25U, U26A, G31A
DNA 1: CAATCTGAATTCCGGTCTCCC
DNA 2: TGGTGGCTACGACGGGATT
B6: GAUAUAC (DNA:RNA)
RNA: B1 RNA with U26A, G27U, U28A, A29U, G31C
DNA 1: CAATCTGAATTCCGGTCTCCC
DNA 2: TGGTGGCTACGACGGGATT
B7: AGUAAAU (DNA:RNA)
RNA: B1 RNA with G25A, U26G, G27U, U28A, G31U
DNA 1: CAATCTGAATTCCGGTCTCCC
DNA 2: TGGTGGCTACGACGGGATT
B8: GCAUUGG (DNA:RNA)
RNA: B1 RNA with U26C, G27A, A29U, A30G
DNA 1: CAATCTGAATTCCGGTCTCCC
DNA 2: TGGTGGCTACGACGGGATT
B9: CGCAUGG (DNA:RNA)
RNA: B1 RNA with G25C, U26G, G27C, U28A, A29U, A30G
DNA 1: CAATCTGAATTCCGGTCTCCC
DNA 2: TGGTGGCTACGACGGGATT
B10: GCCAUGG (DNA:RNA)
RNA: B1 RNA with U26C, G27C, U28A, A29U, A30G
DNA 1: CAATCTGAATTCCGGTCTCCC
DNA 2: TGGTGGCTACGACGGGATT
B11: CUUGGUG (DNA:RNA)
RNA: B1 RNA with G25C, G27U, U28G, A29G, A30U
DNA 1: CAATCTGAATTCCGGTCTCCC
DNA 2: TGGTGGCTACGACGGGATT
B12: AGGGUAG (DNA:RNA)
RNA: B1 RNA with G25A, U26G, U28G, A29U
DNA 1: CAATCTGAATTCCGGTCTCCC
DNA 2: TGGTGGCTACGACGGGATT
B13: CGGGGGC (DNA:RNA)
RNA: B1 RNA with G25C, U26G, U28G, A29G, A30G, G31C
DNA 1: CAATCTGAATTCCGGTCTCCC
DNA 2: TGGTGGCTACGACGGGATT
B14: ACCGGGC (DNA:RNA)
RNA: GGGAGACCGGAAUUCAGAUUGUCCACCGGGCUUAAAUCCCGUCGUAGCCACCA
DNA 1: CAATCTGAATTCCGGTCTCCC
DNA 2: TGGTGGCTACGACGGGATT
B15: CGGGCUC (DNA:RNA)
RNA: B14 RNA with A25C, C26G, C27G, G29C, G30U
DNA 1: CAATCTGAATTCCGGTCTCCC
DNA 2: TGGTGGCTACGACGGGATT
B16: GGGCUCU (DNA:RNA)
RNA: B1 RNA with U26G, U28C, A29U, A30C, G31U
DNA 1: CAATCTGAATTCCGGTCTCCC
DNA 2: TGGTGGCTACGACGGGATT
B17: GGGGCUC (DNA:RNA)
RNA: B14 RNA with A25G, C26G, C27G, G29C, G30U
DNA 1: CAATCTGAATTCCGGTCTCCC
DNA 2: TGGTGGCTACGACGGGATT
B18: CGGGCUG (DNA:RNA)
RNA: B1 RNA with G25C, U26G, U28G, A29C, A30U
DNA 1: CAATCTGAATTCCGGTCTCCC
DNA 2: TGGTGGCTACGACGGGATT
B19: GGGGCUG (DNA:RNA)
RNA: B1 RNA with U26G, U28G, A29C, A30U
DNA 1: CAATCTGAATTCCGGTCTCCC
DNA 2: TGGTGGCTACGACGGGATT
B20: CCCGGGC (DNA:RNA)
RNA: B14 RNA with A25C
DNA 1: CAATCTGAATTCCGGTCTCCC
DNA 2: TGGTGGCTACGACGGGATT
B21: GGGCUGU (DNA:RNA)
RNA: B1 RNA with U26G, U28C, A29U, A30G, G31U
DNA 1: CAATCTGAATTCCGGTCTCCC
DNA 2: TGGTGGCTACGACGGGATT
B22: UUUCUAU (DNA:RNA)
RNA: B1 RNA with G25U, G27U, U28C, A29U, G31U
DNA 1: CAATCTGAATTCCGGTCTCCC
DNA 2: TGGTGGCTACGACGGGATT
B23: UGCAUCU (DNA:RNA)
RNA: B14 RNA with A25U, C26G, G28A, G29U, G30C, C31U
DNA 1: CAATCTGAATTCCGGTCTCCC
DNA 2: TGGTGGCTACGACGGGATT
B24: AUCCGAU (DNA:RNA)
RNA: B14 RNA with C26U, G28C, G30A, C31U
DNA 1: CAATCTGAATTCCGGTCTCCC
DNA 2: TGGTGGCTACGACGGGATT
B25: ACAACUC (DNA:RNA)
RNA: B14 RNA with C27A, G28A, G29C, G30U
DNA 1: CAATCTGAATTCCGGTCTCCC
DNA 2: TGGTGGCTACGACGGGATT
B26: GCCAUCC (DNA:RNA)
RNA: B14 RNA with A25G, G28A, G29U, G30C
DNA 1: CAATCTGAATTCCGGTCTCCC
DNA 2: TGGTGGCTACGACGGGATT
B27: CGCUAUU (DNA:RNA)
RNA: B1 RNA with G25C, U26G, G27C, A30U, G31U
DNA 1: CAATCTGAATTCCGGTCTCCC
DNA 2: TGGTGGCTACGACGGGATT
B28: UAGAUGA (DNA:RNA)
RNA: B14 RNA with A25U, C26A, C27G, G28A, G29U, C31A
DNA 1: CAATCTGAATTCCGGTCTCCC
DNA 2: TGGTGGCTACGACGGGATT
B29: UCCUGGG (DNA:RNA)
RNA: B14 RNA with A25U, G28U, C31G
DNA 1: CAATCTGAATTCCGGTCTCCC
DNA 2: TGGTGGCTACGACGGGATT
B30: UGGGUUG (DNA:RNA)
RNA: B1 RNA with G25U, U26G, U28G, A29U, A30U
DNA 1: CAATCTGAATTCCGGTCTCCC
DNA 2: TGGTGGCTACGACGGGATT
B31: CUGGGUU (DNA:RNA)
RNA: B14 RNA with A25C, C26U, C27G, G30U, C31U
DNA 1: CAATCTGAATTCCGGTCTCCC
DNA 2: TGGTGGCTACGACGGGATT
B32: UGUUGGG (DNA:RNA)
RNA: B14 RNA with A25U, C26G, C27U, G28U, C31G
DNA 1: CAATCTGAATTCCGGTCTCCC
DNA 2: TGGTGGCTACGACGGGATT
B33: CUGGUUC (DNA:RNA)
RNA: B14 RNA with A25C, C26U, C27G, G29U, G30U
DNA 1: CAATCTGAATTCCGGTCTCCC
DNA 2: TGGTGGCTACGACGGGATT
B34: UGGGUUU (DNA:RNA)
RNA: B14 RNA with A25U, C26G, C27G, G29U, G30U, C31U
DNA 1: CAATCTGAATTCCGGTCTCCC
DNA 2: TGGTGGCTACGACGGGATT
B35: UGGGGGG (DNA:RNA)
RNA: B14 RNA with A25U, C26G, C27G, C31G
DNA 1: CAATCTGAATTCCGGTCTCCC
DNA 2: TGGTGGCTACGACGGGATT
B36: UGCUGGG (DNA:RNA)
RNA: B14 RNA with A25U, C26G, G28U, C31G
DNA 1: CAATCTGAATTCCGGTCTCCC
DNA 2: TGGTGGCTACGACGGGATT
B37: CCCCUGG (DNA:RNA)
RNA: B14 RNA with A25C, G28C, G29U, C31G
DNA 1: CAATCTGAATTCCGGTCTCCC
DNA 2: TGGTGGCTACGACGGGATT
B38: UGGUUUU (DNA:RNA)
RNA: B1 RNA with G25U, U26G, A29U, A30U, G31U
DNA 1: CAATCTGAATTCCGGTCTCCC
DNA 2: TGGTGGCTACGACGGGATT
B39: UGGGUUC (DNA:RNA)
RNA: B14 RNA with A25U, C26G, C27G, G29U, G30U
DNA 1: CAATCTGAATTCCGGTCTCCC
DNA 2: TGGTGGCTACGACGGGATT
B40: UGGUUCU (DNA:RNA)
RNA: B1 RNA with G25U, U26G, A29U, A30C, G31U
DNA 1: CAATCTGAATTCCGGTCTCCC
DNA 2: TGGTGGCTACGACGGGATT

Numbering of substitutions follows the chain as printed; changes in the protein carry UniProt numbers. In all, about 16,000 sequences were measured (“ka relative to ugcaugu”: median about 0.0091, highest 2% from about 0.032 on). This is one part of a sample in which the highest values are shown more often than they occur.

The target in the assay is T1, RBFOX1 RRM. In words: EMSA; HiTS-Eq, 1 nM pool, 10 min; buffer printed only for the single-RNA assays: 10 mM Tris pH 7.5, 150 mM NaCl, 3.4 mM EDTA, 0.001% NP-40, 30 C. To be noted: tags: His6 N-terminal (pET28a); label: 5' 32P. In a few lines:
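Purified wild-type or mutant RbFox RRM at increasing concentrations was equilibrated with 1 nM of 5′-radiolabelled RNA carrying 7 randomized nucleotides for 10 min in 50 µL. Unbound RNA was separated by 8% native PAGE and sequenced. Relative association constants came from read-count changes of each RNA species compared with the control reaction, normalised to the cognate motif.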
On the technique in general: Mobility shift assays separate free from complexed probe on a gel.
As for B1, the binding signal is 0.0113 KA relative to UGCAUGU.

Regarding B2, the binding signal was 0.0135 KA relative to UGCAUGU.

For B3, the binding signal is 0.0149 KA relative to UGCAUGU.

Take B4: the binding signal is 0.00457 KA relative to UGCAUGU.

Turning to B5, the binding signal is 0.00712 KA relative to UGCAUGU.

As to B6, the binding signal was 0.00528 KA relative to UGCAUGU.

Take B7: the binding signal was 0.00281 KA relative to UGCAUGU.

In the case of B8, the binding signal is 0.0185 KA relative to UGCAUGU.

For the molecule B9, the binding signal was 0.582 KA relative to UGCAUGU.

Consider B10, for which the binding signal was 0.0159 KA relative to UGCAUGU.

Turning to B11, the binding signal is 0.0206 KA relative to UGCAUGU.

Regarding B12, the binding signal is 0.0176 KA relative to UGCAUGU.

B13: the binding signal is 0.0168 KA relative to UGCAUGU.

For the molecule B14, the binding signal is 0.0122 KA relative to UGCAUGU.

Take B15: the binding signal was 0.0209 KA relative to UGCAUGU.

Turning to B16, the binding signal was 0.0214 KA relative to UGCAUGU.

Consider B17, for which the binding signal was 0.0466 KA relative to UGCAUGU.

With B18, the binding signal is 0.0324 KA relative to UGCAUGU.

B19: the binding signal was 0.0461 KA relative to UGCAUGU.

B20: the binding signal is 0.00898 KA relative to UGCAUGU.

B21: the binding signal was 0.0234 KA relative to UGCAUGU.

Regarding B22, the binding signal is 0.00863 KA relative to UGCAUGU.

On to B23, for which the binding signal is 0.0208 KA relative to UGCAUGU.

Regarding B24, the binding signal is 0.00393 KA relative to UGCAUGU.

Turning to B25, the binding signal was 0.00147 KA relative to UGCAUGU.

With B26, the binding signal was 0.00701 KA relative to UGCAUGU.

As for B27, the binding signal is 0.00582 KA relative to UGCAUGU.

Take B28: the binding signal is 0.0121 KA relative to UGCAUGU.

In the case of B29, the binding signal is 0.00619 KA relative to UGCAUGU.

Consider B30, for which the binding signal was 0.0558 KA relative to UGCAUGU.

B31: the binding signal was 0.0262 KA relative to UGCAUGU.

Regarding B32, the binding signal is 0.00877 KA relative to UGCAUGU.

Regarding B33, the binding signal was 0.0321 KA relative to UGCAUGU.

B34: the binding signal was 0.0379 KA relative to UGCAUGU.

Take B35: the binding signal is 0.0192 KA relative to UGCAUGU.

Turning to B36, the binding signal is 0.0153 KA relative to UGCAUGU.

As for B37, the binding signal was 0.0109 KA relative to UGCAUGU.

With B38, the binding signal was 0.0278 KA relative to UGCAUGU.

As to B39, the binding signal was 0.0352 KA relative to UGCAUGU.

Consider B40, for which the binding signal is 0.019 KA relative to UGCAUGU.

The values are drawn from paper PMC9911399, “Two distinct binding modes provide the RNA-binding protein RbFox with extraordinary sequence specificity”.
